# According to PubChem BioAssay (NCI):
# This is part of a sample that, as a whole, favours compounds with a hit. Of some 83,000 tested, about 20% had one in any assay.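 Assay: single dose, 48 h. Readout: percent growth (0 = no net growth; negative = cell death). Active: <10.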 Values without a mark were called inactive. Calls of active or inactive are those of the source.
# How the values were obtained:
# Test in all cases: NCI-60 one-dose screen, 48 h (100 = growth as untreated, 0 = no growth, -100 = all killed)
# Settings in all cases: 10 µM
# [1] = tested on: SR leukemia
# [2] = tested on: RPMI-8226 leukemia
# [3] = tested on: OVCAR-8 ovarian
# [4] = tested on: OVCAR-5 ovarian
# [5] = tested on: OVCAR-4 ovarian
# [6] = tested on: SK-OV-3 ovarian
# [7] = tested on: IGROV1 ovarian
# [8] = tested on: OVCAR-3 ovarian
# [9] = tested on: HS 578T breast
# [10] = tested on: NCI/ADR-RES ovarian
SMILES,growth [1],growth [2],growth [3],growth [4],growth [5],growth [6],growth [7],growth [8],growth [9],growth [10]
CCCCOc1ccc(Nc2nc3ccccc3nc2Nc2ccc(OCCCC)cc2)cc1,80.1%,57.8%,92.3%,128%,93.6%,106%,108%,68.9%,103%,94.3%
O=C(CSc1nnc(-c2c[nH]c3ccccc23)n1-c1ccccc1)c1ccc(Cl)cc1,92.4%,83.2%,24.5%,90.7%,14.9%,72.1%,51.4%,73.9%,33.2%,5.85% (active)
Cn1cc(/C=N/Nc2ccnc3cc(Cl)ccc23)c2ccccc21,-25% (active),-41.4% (active),-52.7% (active),-90.5% (active),-76.4% (active),-71.2% (active),-72.3% (active),-89.8% (active),-63.7% (active),-79.8% (active)
C=C1CCC2C3(C)COC(c4c(F)cccc4F)OC3CCC2(C)C1CC(O)C1=CCOC1=O (centres undefined),32.8%,12.6%,7.07% (active),82.9%,60.2%,100%,59.3%,38.2%,76.1%,11.6%
O=C(CSc1nnc(-c2c[nH]c3ccccc23)n1-c1ccccc1)Nc1ccc(C(=O)/C=C/c2cccc([N+](=O)[O-])c2)cc1,75.2%,13.9%,97.2%,103%,84.2%,106%,82.9%,103%,74%,96.3%
Cc1cc(C)nc(NS(=O)(=O)c2ccc(N/C(N)=N/c3nccc(-c4cccs4)n3)cc2)n1,92.3%,87%,101%,107%,93.6%,–,72.6%,107%,77.7%,101%
CN1CCCN(Cc2ccc(C(=O)Nc3cccc(Nc4ccc5c(O)cccc5n4)c3)cc2C(F)(F)F)CC1,11.4%,2.61% (active),-22% (active),-82.1% (active),-43.5% (active),–,-78.9% (active),-35.8% (active),-41.2% (active),37.7%
CCOP(=O)(OCC)O[C@H]1CC[C@]2(C)[C@H]3CC[C@@H]4[C@@H]([C@](C)(O)CCC=C(C)C)CC[C@@]4(C)[C@]3(C)CC[C@H]2C1(C)C,-7.18% (active),2.3% (active),32.9%,44%,38.8%,–,55%,11.1%,11.4%,36%
Cc1ccc2nc(-c3ccc(-c4nnc(SCC(=O)Nc5ccc(Cl)cc5)o4)cc3)[nH]c2c1,21.8%,43.2%,-11.8% (active),63.1%,4.47% (active),79.3%,37.8%,24%,40.5%,23.2%
Cc1cc(C)nc(/N=C(\N)Nc2ccc(S(=O)(=O)Nc3nc(C)cc(C)n3)cc2)n1,99.8%,98.9%,107%,119%,111%,–,106%,112%,103%,110%
COc1ccc(C2NC(=S)NC(C)=C2C(=O)OC(C)C)cc1OC (centres undefined),101%,104%,106%,105%,99.3%,135%,109%,113%,89.8%,102%
COc1cc2c3c(n(CCCNC(C)C)c(=O)c2cc1OC)-c1nc2c(cc1C3=O)OCO2,2.57% (active),-26.2% (active),-58% (active),-93.2% (active),49.8%,26.5%,40.8%,-97.4% (active),88.8%,-72% (active)
COc1cc(/C=C/C(=O)c2ccc(F)cc2)ccc1Oc1nc(Nc2ccc(F)cc2)nc(N(C)C)n1,4.07% (active),24.2%,42.7%,93.1%,56.1%,103%,93.8%,64.2%,59.3%,50.6%
C=C1CCC2C3(C)COC(c4cccc(F)c4)OC3CCC2(C)C1CC(O)C1=CCOC1=O (centres undefined),40.4%,20.6%,15.1%,76.1%,67.1%,108%,61.1%,62.1%,74.6%,4.5% (active)
COc1cccc(/C=C2\N=C(C)N(CCc3ccc(S(N)(=O)=O)cc3)C2=O)c1,82.1%,97.2%,102%,99.8%,104%,112%,103%,113%,98.6%,104%
Nc1nc(Nc2ccc(Cl)cc2)n(Cc2cccc(Br)c2)n1,10.4%,2.44% (active),2.52% (active),-24.5% (active),9.75% (active),-2.59% (active),-5.03% (active),-35.3% (active),-25.9% (active),-25% (active)
COc1cc(/C=C/C(=O)c2ccc(C(F)(F)F)cc2)ccc1Oc1nc(Nc2ccc(F)cc2)nc(N(C)C)n1,30.4%,13.5%,85%,92.7%,69.8%,103%,91.4%,79.6%,91.6%,66.7%
CCOC(=O)c1c(CSc2ccccc2)n(C)c2cc(CN(C)C)c(O)c(CN(C)C)c12,21.4%,28.5%,30.4%,63.4%,36.5%,87%,25.4%,13.8%,44.3%,76.4%
COc1ccc(-c2cc(C(=O)N=Nc3c(O)[nH]c4ccc(Br)cc34)c3ccccc3n2)cc1,3.37% (active),38.7%,8.79% (active),51.3%,51%,114%,12.3%,8.75% (active),61.6%,43.2%
Cc1ccc(/C=C/C(=O)c2ccc(NC(=O)CSc3nnc(-c4c[nH]c5ccccc45)n3-c3ccccc3)cc2)cc1,72.4%,4.29% (active),96.4%,103%,85.2%,–,93.1%,83.2%,83.8%,93.6%
Cc1noc2c(Cc3ccccc3)nn(CC(=O)N/N=C/c3ccc(Cl)cc3)c(=O)c12,104%,75.5%,8% (active),66%,-59.5% (active),–,41%,-31.8% (active),4.07% (active),53.2%
